IEC-6 cytotox: cytotoxicity in IEC-6 intestinal epithelial cells, primary screen, cytotoxicity control for KLF5 inhibitor project, cell-based, luminescence. AID 1825, 2009. 290,000 tested, 0.78% active. IEC-6 cytotoxicity, luminescence viability. inhibition, % at 5 µM; in the data active = inhibition above about 22%;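 also: 0% = plate median of test compound wells and 100% = cytotoxic reference compound wells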
Ba/F3 V617F tox: reduced viability of JAK2V617F-dependent Ba/F3 cells, primary screen, JAK2V617F inhibitor project, cell-based, Ba/F3 EpoR-JAK2V617F, luminescence; ATP luminescence; inhibition, % at 5.6 µM; 220,000 tested, 1.1% active; AID 1446, 2008;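 active = inhibition above the campaign mean plus 3 SD over all tested compounds, cut at about 24% in these data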;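 also: cytokine-independent growth of Ba/F3 cells driven by EpoR plus mutant JAK2; 0% = DMSO-treated cells and 100% = JAK inhibitor I control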
APP 5UTR inh: inhibitors of APP translation via 5'UTR reporter, primary screen, APP 5'UTR luciferase, SH-SY5Y cells; SH-SY5Y APP 5'UTR-luciferase reporter, luminescence; inhibition, % at 2 µM; 190,000 tested, 0.82% active; AID 1285, 2008;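 active = inhibition above a set limit, derived from the sample mean plus 3 SD, cut at about 45% in these data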
aSyn UTR inh: MLPCN primary screen, SNCA 5' untranslated region. inhibition, % (tested at 7.5 µM). 300,000 tested, 0.82% active. alpha-synuclein 5'UTR reporter, inhibitor activity; in the data active = inhibition above about 60%;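 also: H4 neuroglioblastoma cells stably carrying SNCA 5'UTR luciferase fusion; 0% = DMSO wells and 100% = positive control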
BaF3 parental: parental Ba/F3 cell viability inhibition, counter-screen for JAK2V617F inhibitor project, murine pro-B, CellTiter-Glo luminescence | inhibition, % at 5.6 µM | AID 1486, 2009 | CellTiter-Glo ATP luminescence | 220,000 tested, 1.1% active;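 active = inhibition above a per-campaign cutoff, the mean inhibition of all tested compounds plus 3 SD, cut at about 27% in these data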;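 also: 0% = DMSO wells and 100% = JAK Inhibitor I control wells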
KLF5 inhibitor: KLF5 expression inhibitors, primary screen, DLD-1 cells, luminescence; DLD-1 KLF5 promoter-luciferase reporter; inhibition, % at 5 µM; 290,000 tested, 0.23% active;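 active = inhibition above a per-plate limit of that plate's mean compound inhibition plus 3 SD, cut at about 60% in these data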;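 also: 0% = DMSO wells and 100% = LY294002 at 200 µM; higher means less KLF5 promoter-driven luciferase light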
An asterisk follows results filed as active; nt = not tested or not shown. Hits are enriched below; roughly 2.2% of the tested compounds scored in any of these assays.

SMILES	IEC-6 cytotox	Ba/F3 V617F tox	APP 5UTR inh	aSyn UTR inh	BaF3 parental	KLF5 inhibitor
COc1ccccc1N1CCN(C2CCCN(C(=O)CCN3CCCCO3)C2)CC1 (configuration not stated)	2	nt	nt	7	nt	-11
Cn1c(=O)c2c(O)c([N+](=O)[O-])c(=O)n(C)c2n(C)c1=O	2	-3	nt	-5	0	-8
COc1cccc(CNC(=O)CCS(=O)(=O)c2cc3c(cc2C)NC(=O)CO3)c1	1	nt	nt	-4	nt	-2
COc1cc(/C=N/NC(=O)C(=O)/C=C2\NC3(CCCC3)Cc3ccccc32)ccc1O	4	-2	-9	14	4	-8
N#Cc1ccc(-c2ccc(F)cc2)nc1Sc1ccc(F)cc1	-2	-2	-11	11	1	6
COc1ccc2c(c1)c(/C=N/Nc1nc3ccccc3[nH]1)c(C)n2C	16	2	nt	-115	53*	-42
O=C(c1ccc2c(c1)OCO2)N(Cc1cccs1)C1(C(=O)NC2CCCCC2)CCCCC1	7	5	-19	-9	3	-1
CCCC(C(=O)Nc1ccc(S(=O)(=O)N2CCCC2)cc1)c1ccccc1 (configuration not stated)	nt	nt	nt	28	nt	nt
Cc1ccc(-c2nn(-c3ccccc3)cc2CO)cc1	3	nt	nt	-104	nt	-55
CN(Cc1cn(C)nc1-c1ccc(Oc2ccccc2)cc1)C1CCOC1 (configuration not stated)	-2	-1	nt	18	4	-13
Cc1cccc(OCC(=O)Nc2cc(C)c(C)cc2O)c1	-2	-1	-14	-112	4	-1
N#Cc1c(-c2ccc(Cl)cc2)c2c([nH]c1=O)-c1ccccc1OC2	-2	12	nt	17	51*	5
O=C(NNc1nc(-c2ccccc2)cs1)c1ccc(F)cc1	-5	1	-9	76*	11	25
Cn1c(SCc2ccccn2)nc2c1c(=O)[nH]c(=O)n2C	2	-2	nt	8	-2	-7
CCOC(=O)c1cnc2sc3c(n2c1=O)CCCC3	12	72*	-25	nt	64*	6
CCOC(=O)c1[nH]c(C)c(C(=O)OC)c1C	-8	-2	nt	-9	-1	-52
COC(=O)CCn1[nH]c(=O)c2ccccc2c1=O	5	0	4	4	5	-2
CCc1ccc2c(c1)C1(C(=O)N2)N2CCCC2C(C(=O)c2ccc3ccccc3c2)C12C(=O)Nc1ccccc12 (configuration not stated)	-9	-3	-19	-127	4	1
C=CCN1C(=O)c2ccc(C(=O)N(CCC)CC(=O)Nc3ccccc3C)cc2C1=O	nt	nt	nt	16	nt	nt
O=C(Cn1c(NCCO)nc2ccccc21)N1CCN(Cc2ccccc2)CC1	-2	9	-20	13	8	-28
Cc1cc(C)c(C)c(S(=O)(=O)NCCCN2CCOCC2)c1C	4	4	11	-17	90*	-21
O=C(N/N=C/C(Cl)=C/c1ccc([N+](=O)[O-])cc1)C(=O)Nc1cccc(C(=O)O)c1	7	2	nt	-28	-1	11
CC(C)c1ccc(NC(=O)C2CC(=O)Nc3nc4ccccc4n32)cc1 (configuration not stated)	-2	-3	nt	-9	-3	-9
NS(=O)(=O)c1ccc(NC2=CC(=O)C(=O)c3ccccc32)cc1	-2	nt	nt	51	nt	-34
CCOc1ccc(OCc2cccc(C(=O)N/N=C/c3cccnc3)c2)cc1	-1	1	-20	87*	10	52
SMILES	IEC-6 cytotox	Ba/F3 V617F tox	APP 5UTR inh	aSyn UTR inh	BaF3 parental	KLF5 inhibitor
CSc1cccc(-n2cc(-c3ccc4c(c3)OCO4)[nH]c2=O)c1	10	2	-59	-58	29*	-42
Cc1ccc2nc(NC(=O)CCCC(=O)O)sc2c1	-3	2	60*	102*	2	9
Cc1cc(NC(=O)C(C)SCC(=O)Nc2cc(C(F)(F)F)ccc2N2CCOCC2)no1 (configuration not stated)	nt	nt	nt	-1	nt	nt
O=C(CCl)Nc1ccccc1Sc1ccc(Cl)cc1	4	0	nt	93*	1	-31
C/C(=N\NC(=O)c1cc(C)nc2ccccc12)c1ccc([N+](=O)[O-])cc1	0	0	6	38	7	-29
O=C1C2C3c4ccccc4C(c4ccccc43)C2C(=O)N1c1ccncc1 (configuration not stated)	-3	66*	22	21	71*	5
CN(C)NC1=CC(=[N+]2CCCC2)CC(C)(C)C1	8	1	-20	-23	3	-22
CN(C)CC(CCC(CN(C)C)C(=O)c1ccccc1)C(=O)c1ccccc1 (configuration not stated)	100*	99*	nt	-37	104*	91*
Cc1cc(N(C(=O)c2ccco2)C(C(=O)NC2CCCCC2)c2ccccc2)ccc1-n1cnnn1 (configuration not stated)	-6	-3	-9	-6	51*	1
CCOC(=O)C1=C(c2ccccc2)N=C2SCC(=O)N2C1c1ccc(OC)c(OC)c1 (configuration not stated)	3	-4	-6	-2	0	-47
COc1ccc(-c2nc(C(N)=O)c3[nH]c(=O)n(-c4cccc(Cl)c4)c3n2)cc1OC	2	0	-2	17	11	-19
Cc1ccc(Cl)cc1N1CCN(C(CC(C)C)c2nnnn2CC2CCCO2)CC1 (configuration not stated)	-4	-2	6	-15	3	-10
O=C(NCCO)C1(c2ccc(Cl)cc2)CCCC1	-1	-5	-11	-11	-6	-32
CCCCOc1ccc(OC(=O)Nc2cc(Cl)ccc2OC)cc1	5	5	nt	36	0	-18
COc1ccc(CCn2c(N)c(C(=O)NCc3ccco3)c3nc4ccccc4nc32)cc1	2	37*	-6	-3	38*	-18
COc1ccc(NC(=O)c2cc(-c3ccccc3OC)on2)cc1	8	3	74*	20	6	-6
O=C(Nc1ccc(Cl)c(Cl)c1)Nc1ccc(N2CCCC2)c(S(=O)(=O)Nc2ccccc2Cl)c1	-5	-2	-5	95*	0	13
OCCN1CCN(CC/C=C2/c3ccccc3CSc3ccccc32)CC1	nt	nt	nt	103*	nt	nt
Cc1c(Cl)cccc1N1C(=O)c2ccccc2C1=O	1	1	68*	-4	3	23
COc1ccc(COC(=O)c2cc([N+](=O)[O-])ccc2N2CCOCC2)cc1F	nt	nt	nt	68*	nt	nt
Cc1ccc(OCC(=O)N/N=C\c2cn(Cc3ccccc3)c3ccccc23)cc1C	-7	-4	-20	76*	2	3
